Article PMC7862700, “An all-to-all approach to the identification of sequence-specific readers for epigenetic DNA modifications on cytosine”

Columns and labels:
Test in all cases: DAPPL (digital affinity profiling via proximity ligation, sequencing); 10 mM Tris-HCl pH 7.5, 50 mM NaCl, 1 mM DTT, 4% glycerol, room temperature, 30 min; GST-TFs on glutathione beads, 16-mer random dsDNA library, 0.1% formaldehyde crosslink after washing; high values mean tight binding
FEV = molecular target: T1, FEV (Homo sapiens, UniProt Q99581 1-238); settings: protein: recombinant; tags: N-terminal GST; dsDNA, one strand shown
T1 sequence: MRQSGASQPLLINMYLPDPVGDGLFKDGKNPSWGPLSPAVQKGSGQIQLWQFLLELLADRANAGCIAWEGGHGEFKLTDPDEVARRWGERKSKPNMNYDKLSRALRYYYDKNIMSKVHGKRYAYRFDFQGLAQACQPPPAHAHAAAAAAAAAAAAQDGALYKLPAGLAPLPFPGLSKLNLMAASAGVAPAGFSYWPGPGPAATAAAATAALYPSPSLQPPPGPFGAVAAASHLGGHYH
Procedure, shortened: (§1)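 Human transcription factors carrying a GST fusion were produced in yeast, bound to glutathione beads, tagged with DNA barcodes and pooled together with a tag-only sample. Each pool was held with 200 nmole of a random double-stranded 16-mer DNA library in Tris/NaCl/DTT/glycerol buffer for 30 min at room temperature, then washed, crosslinked in 0.1% formaldehyde, proximity-ligated with BsaI/T4 ligase (1 h, 37 °C), PCR-amplified and sequenced on an Illumina NextSeq500. Binding signal is the read frequency of each hexamer for a given factor divided by its frequency in the tag-only sample.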

ETV5 = ETV5 (Homo sapiens, UniProt P41161 1-510); settings: protein: recombinant; tags: N-terminal GST; dsDNA, one strand shown
Procedure, shortened: as §1

HSF1 = HSF1 (Homo sapiens, UniProt Q00613 1-529); settings: protein: recombinant; tags: N-terminal GST; chain copies: 3; dsDNA, one strand shown
Procedure, shortened: as §1

SPIC = molecular target: T2, SPIC (Homo sapiens, UniProt Q8N5J4 1-248); settings: protein: recombinant; tags: N-terminal GST; dsDNA, one strand shown
T2 sequence: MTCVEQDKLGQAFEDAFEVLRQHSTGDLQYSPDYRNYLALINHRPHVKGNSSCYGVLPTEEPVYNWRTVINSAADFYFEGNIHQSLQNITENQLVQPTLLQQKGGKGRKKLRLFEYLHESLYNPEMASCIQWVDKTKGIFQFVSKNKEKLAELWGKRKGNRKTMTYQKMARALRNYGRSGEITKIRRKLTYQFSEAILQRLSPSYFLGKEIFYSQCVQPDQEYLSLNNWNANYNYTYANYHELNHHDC
Procedure, shortened: as §1

ELF4 = ELF4 (Homo sapiens, UniProt Q99607 1-663); settings: protein: recombinant; tags: N-terminal GST; dsDNA, one strand shown
Procedure, shortened: as §1

ELK4 = molecular target: T3, ELK4 (Homo sapiens, UniProt P28324-2 1-405); settings: protein: recombinant; tags: N-terminal GST; dsDNA, one strand shown
T3 sequence: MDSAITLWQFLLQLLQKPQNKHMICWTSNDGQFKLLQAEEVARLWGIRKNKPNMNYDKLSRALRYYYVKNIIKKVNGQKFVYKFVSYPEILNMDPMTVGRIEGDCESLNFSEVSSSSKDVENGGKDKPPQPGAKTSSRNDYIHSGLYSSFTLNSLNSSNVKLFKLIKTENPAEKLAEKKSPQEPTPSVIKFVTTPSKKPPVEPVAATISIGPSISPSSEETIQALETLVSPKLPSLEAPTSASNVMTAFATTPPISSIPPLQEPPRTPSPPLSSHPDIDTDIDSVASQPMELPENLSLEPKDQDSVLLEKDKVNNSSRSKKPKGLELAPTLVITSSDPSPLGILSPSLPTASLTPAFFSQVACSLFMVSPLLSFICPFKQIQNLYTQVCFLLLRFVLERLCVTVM
Procedure, shortened: as §1

ETV2 = molecular target: T4, ETV2 (Homo sapiens, UniProt O00321 1-342); settings: protein: recombinant; tags: N-terminal GST; dsDNA, one strand shown
T4 sequence: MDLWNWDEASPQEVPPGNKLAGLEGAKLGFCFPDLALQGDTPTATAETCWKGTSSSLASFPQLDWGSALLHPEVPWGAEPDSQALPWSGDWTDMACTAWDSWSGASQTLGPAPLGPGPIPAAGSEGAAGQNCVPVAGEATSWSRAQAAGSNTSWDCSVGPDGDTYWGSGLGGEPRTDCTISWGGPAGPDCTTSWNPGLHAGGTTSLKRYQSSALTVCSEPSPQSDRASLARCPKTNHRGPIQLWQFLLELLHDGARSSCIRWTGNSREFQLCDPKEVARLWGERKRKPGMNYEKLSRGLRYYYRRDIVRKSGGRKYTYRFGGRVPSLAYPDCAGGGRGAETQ
Procedure, shortened: as §1

ELF3 = molecular target: T5, ELF3 (Homo sapiens, UniProt P78545 1-371); settings: protein: recombinant; tags: N-terminal GST; dsDNA, one strand shown
T5 sequence: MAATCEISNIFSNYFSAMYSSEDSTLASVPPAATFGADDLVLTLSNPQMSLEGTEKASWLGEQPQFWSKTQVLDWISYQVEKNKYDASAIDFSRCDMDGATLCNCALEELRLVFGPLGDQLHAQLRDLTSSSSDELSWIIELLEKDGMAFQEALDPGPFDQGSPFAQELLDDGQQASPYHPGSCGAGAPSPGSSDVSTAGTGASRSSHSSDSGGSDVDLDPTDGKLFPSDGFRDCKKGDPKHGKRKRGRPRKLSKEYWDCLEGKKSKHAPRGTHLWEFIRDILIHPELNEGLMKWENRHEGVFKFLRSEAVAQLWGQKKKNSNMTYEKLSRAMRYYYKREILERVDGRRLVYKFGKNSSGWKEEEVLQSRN
Procedure, shortened: as §1

CRX = CRX (Homo sapiens, UniProt O43186 1-299); settings: protein: recombinant; tags: N-terminal GST; dsDNA, one strand shown
Procedure, shortened: as §1

ETV1 = ETV1 (Homo sapiens, UniProt P50549 1-477); settings: protein: recombinant; tags: N-terminal GST; dsDNA, one strand shown
Procedure, shortened: as §1

Sequence of ETV5 (P41161 whole entry): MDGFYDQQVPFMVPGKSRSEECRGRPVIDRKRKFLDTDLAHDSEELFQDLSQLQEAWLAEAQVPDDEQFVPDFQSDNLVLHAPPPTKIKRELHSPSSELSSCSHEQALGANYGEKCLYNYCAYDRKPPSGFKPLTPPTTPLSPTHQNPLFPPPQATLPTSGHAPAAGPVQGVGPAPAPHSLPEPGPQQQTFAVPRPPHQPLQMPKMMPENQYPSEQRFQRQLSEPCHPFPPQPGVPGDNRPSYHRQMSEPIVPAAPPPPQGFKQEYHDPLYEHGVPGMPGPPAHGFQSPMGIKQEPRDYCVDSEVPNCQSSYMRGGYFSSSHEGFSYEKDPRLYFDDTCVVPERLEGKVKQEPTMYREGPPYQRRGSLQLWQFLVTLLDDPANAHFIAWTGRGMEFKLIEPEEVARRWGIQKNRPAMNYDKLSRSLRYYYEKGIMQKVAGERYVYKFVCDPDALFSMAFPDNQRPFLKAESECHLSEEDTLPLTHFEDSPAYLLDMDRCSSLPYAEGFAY
Sequence of CRX (O43186 whole entry): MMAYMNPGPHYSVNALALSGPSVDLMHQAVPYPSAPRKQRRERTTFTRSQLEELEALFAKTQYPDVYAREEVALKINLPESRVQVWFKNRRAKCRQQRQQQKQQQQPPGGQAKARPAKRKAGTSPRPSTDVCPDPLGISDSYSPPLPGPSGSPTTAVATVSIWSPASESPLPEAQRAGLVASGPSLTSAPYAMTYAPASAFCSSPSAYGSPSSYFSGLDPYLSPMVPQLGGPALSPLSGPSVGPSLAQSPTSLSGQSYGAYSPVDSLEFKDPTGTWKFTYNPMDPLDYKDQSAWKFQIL
Sequence of ETV1 (P50549 whole entry): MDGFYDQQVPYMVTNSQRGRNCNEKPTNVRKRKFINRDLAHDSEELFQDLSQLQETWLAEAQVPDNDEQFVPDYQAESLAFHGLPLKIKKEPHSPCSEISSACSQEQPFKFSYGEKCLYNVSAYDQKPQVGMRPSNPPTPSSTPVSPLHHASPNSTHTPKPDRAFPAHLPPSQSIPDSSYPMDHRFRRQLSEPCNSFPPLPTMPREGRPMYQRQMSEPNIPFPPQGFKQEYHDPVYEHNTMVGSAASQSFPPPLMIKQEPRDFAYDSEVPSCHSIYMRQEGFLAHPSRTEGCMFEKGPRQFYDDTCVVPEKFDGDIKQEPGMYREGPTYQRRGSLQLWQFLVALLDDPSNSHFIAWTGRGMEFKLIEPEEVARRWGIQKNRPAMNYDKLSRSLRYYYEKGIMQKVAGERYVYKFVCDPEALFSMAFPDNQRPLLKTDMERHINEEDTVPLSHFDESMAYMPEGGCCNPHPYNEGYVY
Sequence of HSF1 (Q00613 whole entry): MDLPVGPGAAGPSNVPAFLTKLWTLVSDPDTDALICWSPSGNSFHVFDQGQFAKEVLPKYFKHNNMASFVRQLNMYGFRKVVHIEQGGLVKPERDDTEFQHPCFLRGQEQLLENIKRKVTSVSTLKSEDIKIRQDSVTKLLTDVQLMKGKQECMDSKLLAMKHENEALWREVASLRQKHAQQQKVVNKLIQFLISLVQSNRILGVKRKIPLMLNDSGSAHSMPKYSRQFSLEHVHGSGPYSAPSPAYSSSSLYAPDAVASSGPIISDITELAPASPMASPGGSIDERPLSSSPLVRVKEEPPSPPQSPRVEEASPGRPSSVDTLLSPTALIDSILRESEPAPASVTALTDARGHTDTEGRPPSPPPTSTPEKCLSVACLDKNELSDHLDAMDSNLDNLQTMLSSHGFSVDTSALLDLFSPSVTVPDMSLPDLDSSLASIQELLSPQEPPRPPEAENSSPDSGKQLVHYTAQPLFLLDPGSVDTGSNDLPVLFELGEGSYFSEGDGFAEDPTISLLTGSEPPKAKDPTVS
Sequence of ELF4 (Q99607 whole entry): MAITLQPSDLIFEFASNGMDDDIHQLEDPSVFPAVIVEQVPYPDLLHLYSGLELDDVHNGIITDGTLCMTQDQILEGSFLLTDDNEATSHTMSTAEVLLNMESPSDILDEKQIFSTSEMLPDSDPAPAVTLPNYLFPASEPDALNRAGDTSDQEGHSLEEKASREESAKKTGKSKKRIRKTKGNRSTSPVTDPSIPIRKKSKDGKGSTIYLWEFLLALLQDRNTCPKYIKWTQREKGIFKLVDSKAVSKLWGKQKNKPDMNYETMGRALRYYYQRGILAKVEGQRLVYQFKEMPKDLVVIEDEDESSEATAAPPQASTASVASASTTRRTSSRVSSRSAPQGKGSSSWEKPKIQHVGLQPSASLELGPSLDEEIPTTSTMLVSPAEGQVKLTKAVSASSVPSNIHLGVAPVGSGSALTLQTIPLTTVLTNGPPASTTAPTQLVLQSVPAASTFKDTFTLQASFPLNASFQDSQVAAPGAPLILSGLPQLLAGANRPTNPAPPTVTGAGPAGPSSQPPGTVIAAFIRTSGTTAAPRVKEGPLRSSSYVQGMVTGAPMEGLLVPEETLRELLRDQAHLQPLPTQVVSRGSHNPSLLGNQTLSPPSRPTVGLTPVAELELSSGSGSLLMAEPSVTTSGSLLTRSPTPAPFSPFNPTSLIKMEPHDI

Row | Sequence | binding signal (FEV) | binding signal (ETV5) | binding signal (HSF1) | binding signal (SPIC) | binding signal (ELF4) | binding signal (ELK4) | binding signal (ETV2) | binding signal (ELF3) | binding signal (CRX) | binding signal (ETV1)
1 | TATCAC | 1.21 fold enrichment (6-mer frequency, TF over GST control) | 1.24 fold enrichment (6-mer frequency, TF over GST control) | 1.14 fold enrichment (6-mer frequency, TF over GST control) | 1.17 fold enrichment (6-mer frequency, TF over GST control) | 1.24 fold enrichment (6-mer frequency, TF over GST control) | 1.18 fold enrichment (6-mer frequency, TF over GST control) | 1.34 fold enrichment (6-mer frequency, TF over GST control) | 1.25 fold enrichment (6-mer frequency, TF over GST control) | 1.35 fold enrichment (6-mer frequency, TF over GST control) | 1.17 fold enrichment (6-mer frequency, TF over GST control)
2 | CTCCAA | 1.29 fold enrichment (6-mer frequency, TF over GST control) | 1.3 fold enrichment (6-mer frequency, TF over GST control) | 1.31 fold enrichment (6-mer frequency, TF over GST control) | 1.35 fold enrichment (6-mer frequency, TF over GST control) | 1.38 fold enrichment (6-mer frequency, TF over GST control) | 1.23 fold enrichment (6-mer frequency, TF over GST control) | 1.36 fold enrichment (6-mer frequency, TF over GST control) | 1.32 fold enrichment (6-mer frequency, TF over GST control) | 1.14 fold enrichment (6-mer frequency, TF over GST control) | 1.33 fold enrichment (6-mer frequency, TF over GST control)
3 | CTATTC | 1.28 fold enrichment (6-mer frequency, TF over GST control) | 1.35 fold enrichment (6-mer frequency, TF over GST control) | 1.57 fold enrichment (6-mer frequency, TF over GST control) | 1.49 fold enrichment (6-mer frequency, TF over GST control) | 1.26 fold enrichment (6-mer frequency, TF over GST control) | 1.32 fold enrichment (6-mer frequency, TF over GST control) | 1.37 fold enrichment (6-mer frequency, TF over GST control) | 1.38 fold enrichment (6-mer frequency, TF over GST control) | 1.16 fold enrichment (6-mer frequency, TF over GST control) | 1.28 fold enrichment (6-mer frequency, TF over GST control)
4 | ACTTTT | 1.25 fold enrichment (6-mer frequency, TF over GST control) | 1.27 fold enrichment (6-mer frequency, TF over GST control) | 1.25 fold enrichment (6-mer frequency, TF over GST control) | 1.35 fold enrichment (6-mer frequency, TF over GST control) | 1.32 fold enrichment (6-mer frequency, TF over GST control) | 1.25 fold enrichment (6-mer frequency, TF over GST control) | 1.25 fold enrichment (6-mer frequency, TF over GST control) | 1.45 fold enrichment (6-mer frequency, TF over GST control) | 1.25 fold enrichment (6-mer frequency, TF over GST control) | 1.32 fold enrichment (6-mer frequency, TF over GST control)
5 | ATCTTG | 1.33 fold enrichment (6-mer frequency, TF over GST control) | 1.2 fold enrichment (6-mer frequency, TF over GST control) | 1.43 fold enrichment (6-mer frequency, TF over GST control) | 1.39 fold enrichment (6-mer frequency, TF over GST control) | 1.33 fold enrichment (6-mer frequency, TF over GST control) | 1.39 fold enrichment (6-mer frequency, TF over GST control) | 1.35 fold enrichment (6-mer frequency, TF over GST control) | 1.5 fold enrichment (6-mer frequency, TF over GST control) | 1.54 fold enrichment (6-mer frequency, TF over GST control) | 1.25 fold enrichment (6-mer frequency, TF over GST control)
6 | TCTTGG | 1.3 fold enrichment (6-mer frequency, TF over GST control) | 1.32 fold enrichment (6-mer frequency, TF over GST control) | 1.39 fold enrichment (6-mer frequency, TF over GST control) | 1.47 fold enrichment (6-mer frequency, TF over GST control) | 1.39 fold enrichment (6-mer frequency, TF over GST control) | 1.41 fold enrichment (6-mer frequency, TF over GST control) | 1.22 fold enrichment (6-mer frequency, TF over GST control) | 1.41 fold enrichment (6-mer frequency, TF over GST control) | 1.32 fold enrichment (6-mer frequency, TF over GST control) | 1.23 fold enrichment (6-mer frequency, TF over GST control)
7 | ATCGAA | 1.08 fold enrichment (6-mer frequency, TF over GST control) | 1.16 fold enrichment (6-mer frequency, TF over GST control) | 1.87 fold enrichment (6-mer frequency, TF over GST control) | 1.11 fold enrichment (6-mer frequency, TF over GST control) | 1.14 fold enrichment (6-mer frequency, TF over GST control) | 1.14 fold enrichment (6-mer frequency, TF over GST control) | 1.07 fold enrichment (6-mer frequency, TF over GST control) | 1.07 fold enrichment (6-mer frequency, TF over GST control) | 1.31 fold enrichment (6-mer frequency, TF over GST control) | 1.13 fold enrichment (6-mer frequency, TF over GST control)
8 | TTTCGG | 1.15 fold enrichment (6-mer frequency, TF over GST control) | 1.13 fold enrichment (6-mer frequency, TF over GST control) | 1.39 fold enrichment (6-mer frequency, TF over GST control) | 1.05 fold enrichment (6-mer frequency, TF over GST control) | 1.21 fold enrichment (6-mer frequency, TF over GST control) | 1.14 fold enrichment (6-mer frequency, TF over GST control) | 1.16 fold enrichment (6-mer frequency, TF over GST control) | 1.22 fold enrichment (6-mer frequency, TF over GST control) | 1.25 fold enrichment (6-mer frequency, TF over GST control) | 1.31 fold enrichment (6-mer frequency, TF over GST control)
